High-throughput results deposited in PubChem by several laboratories.
Sampled rows, rich in hits. Any-hit rate of the full collection: about 9.6%.
INS promoter inh: TRM-6 insulin promoter activity inhibition | hit rate 0.9% among 130,000 | inhibition, % at 2 µM | TRM-6 cells (human fetal islet line), insulin promoter-eGFP reporter, imaging; reporter expression induced with tamoxifen;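 active = inhibition above the mean plus 3 SD, with well images judged a real hit on visual review, cut at about 60% in these data, passing the limit was not always enough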
HCT116 bCat-KO: beta-catenin-lacking colon tumor cell growth suppression | HCT116 beta-catenin knockout viability, CellTiter-Glo, 60 h; stronger effect = lower value | viability, % at 10 µM | hit rate 1.5% among 140,000;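 active = viability at or under a set limit, the compound median less 4 SD, cut at about 6% in these data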
Lmaj promast: Leishmania major promastigote growth inhibition | hit rate 9% among 200,000 | Leishmania major promastigotes, resazurin fluorescence viability | inhibition, % at 10 µM; in the data active = inhibition above about 50%;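 note: promastigotes grown with compound for 44 hours at 28 °C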
HCT116 PTEN-null: suppresses growth of cells with PTEN deletion; HCT116 PTEN-null viability, CellTiter-Glo, 60 h; stronger effect = lower value; viability, % at 10 µM; hit rate 1.2% among 140,000; AID 827;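 active = viability at or below a set limit, 4 SD under the median of all tested compounds, cut at about 3.7% in these data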;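 note: PTEN knockout HCT116 line with beta catenin targeted HCT116 as companion control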
Autophagy mod: autophagy modulation, high-content screen | MEF GFP-LC3 puncta imaging; test concentration mostly 10 µM | calls only at 10 µM (by protocol) | hit rate 0.98% among 190,000 | AID 463193;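 active = percentage of spot-positive cells more than 3 SD above its plate mean, without a fluorescence outlier flag or 80% toxicity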
Ins promoter up: MIN6 insulin promoter up-regulation | MIN6 insulin promoter-GFP reporter, high-content imaging; stronger effect = higher value | z-score at 5 µM | hit rate 0.3% among 190,000;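 active = z-score above 3 at 5 µM with at least 500 cells counted in the well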
Lmaj promast 1uM: blocks Leishmania major promastigote growth at 1 uM, repeat screen; hit rate 13% among 1,100; inhibition, % at 1 µM; L. major promastigote growth, resazurin fluorescence, 48 h; shares compounds with Lmaj promast;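 active = inhibition above about 50% in both repeat tests, limit read from the data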
Large screens that a line does not name were inactive (follow-up assays come after a bar, where shown).

[N-]=[N+]=NCc1cn2cccnc2n1	none (no result: HCT116 bCat-KO, HCT116 PTEN-null)
Cc1ccc(OCC(=O)N2CCN(Cc3cccnc3)CC2)cc1	none (no result: INS promoter inh, HCT116 bCat-KO, HCT116 PTEN-null)
CC1CCCN(CC(=O)N2CCCc3ccccc32)C1 (stereo not given)	none
Cc1ccc(C(=O)C2CN(C)CC2C(=O)c2ccc(C)cc2)cc1 (stereo not given)	none
CSCc1nnc2n1-c1ccc(Cl)cc1C(c1ccccc1)=NC2	Lmaj promast 94
COc1ccc(Br)cc1CN1CCN(CCO)CC1	none
CCCCOc1ccc(CC2C(=O)N(C)C(=O)N(C)C2=O)cc1	none (no result: INS promoter inh, Ins promoter up)
O=C(c1ccccc1)c1cn(CC(=O)N2CCCc3ccccc32)c2ccccc12	Lmaj promast 95
Cc1cccn2c(=O)c3c(nc12)N1CCc2ccccc2C1C1(C3)C(=O)NC(=O)N(C)C1=O (stereo not given)	Lmaj promast 50
Cc1ccc(C(=O)C2CN3CCC2CC3)cc1 (stereo not given)	Lmaj promast 74
Cc1ccsc1C(=O)C1CCCN(Cc2ccn[nH]2)C1 (stereo not given)	none (no result: INS promoter inh, HCT116 bCat-KO, HCT116 PTEN-null)
Cc1nn(Cc2ccccc2)c(C)c1C=C1C(=O)NC(=S)NC1=O	Lmaj promast 60
CC(C)(C)c1nc(NCc2ccc3c(c2)OCO3)c2nnn(Cc3ccccc3Cl)c2n1	none (no result: Ins promoter up)
COc1ccc(O)c(CN2CCCC(C(=O)c3ccccc3SC)C2)c1 (stereo not given)	none (no result: INS promoter inh, HCT116 bCat-KO, HCT116 PTEN-null)
Cc1c(C=C2C(=O)NC(=O)NC2=O)c(=O)n(-c2ccccc2)n1C	none (no result: HCT116 bCat-KO, HCT116 PTEN-null)
CCCCN1C(=O)NC(=O)C2(Cc3c(nc4c(C)cccn4c3=O)N3CCc4ccccc4C32)C1=O (stereo not given)	Lmaj promast 96 (no result: Ins promoter up)
O=C1NC(=O)C(CCc2ccccn2)(Cc2ccc3c(c2)OCO3)C(=O)N1CCc1ccccc1 (stereo not given)	Lmaj promast 98
N#CC1=C(N)Oc2c(c(=O)sc3ccccc23)C1c1ccncc1 (stereo not given)	none (no result: HCT116 bCat-KO, HCT116 PTEN-null)
CCCCCCOc1ccc(CN2CCN(CCO)CC2)cc1	Lmaj promast 99
O=C(Nc1ccc(OC(=O)N2CCCCC2)cc1)N1CCOCC1	none (no result: HCT116 bCat-KO, HCT116 PTEN-null)
CCOc1ccc(N2C(=O)NC(=O)/C(=C\c3ccc(N4CCCCC4)o3)C2=O)cc1	none (no result: INS promoter inh)
O=C(NC(C(Cl)Cl)N1CCOCC1)c1ccccc1 (stereo not given)	none (no result: HCT116 bCat-KO, HCT116 PTEN-null)
c1ccc(CNCCc2ccc3c(c2)OCO3)nc1	none
CCCCOc1ccc(CN2CCN(CCO)CC2)cc1	Lmaj promast 89
Cc1cc([P+](=O)O)c(C)n1-c1ccc(Br)cc1	none (no result: INS promoter inh)
O=c1c2cc(Cl)cc(Cl)c2nc(CN2CCOCC2)n1-c1ccccc1F	none
Nc1ccccc1C(=O)OCc1ccc([N+](=O)[O-])cc1	none (no result: HCT116 bCat-KO, HCT116 PTEN-null, Ins promoter up)
COc1ccccc1CN1CCCC(C(=O)c2ccccc2SC)C1 (stereo not given)	Lmaj promast 68 (no result: INS promoter inh, HCT116 bCat-KO, HCT116 PTEN-null)
Cc1cc(/C=C2\C(=O)NC(=O)N(Cc3ccco3)C2=O)c(C)n1-c1ccc(C(=O)O)cc1	none (no result: INS promoter inh, HCT116 bCat-KO, Lmaj promast, HCT116 PTEN-null, Autophagy mod)
Fc1ccc(C2=CCN(C(c3cccs3)c3nnnn3CCc3ccccc3)CC2)cc1 (stereo not given)	Lmaj promast 100
CCC(C)/C=C(C)/C=C/C1=CC2=C(Cl)C(=O)C(C)(OC(C)=O)C(=O)C2=CO1 (stereo not given)	none (no result: INS promoter inh, HCT116 bCat-KO, HCT116 PTEN-null)
CCOC(=O)C1(CCOc2ccccc2)CCN(C2Cc3ccccc3C2)CC1	Lmaj promast 88 (no result: INS promoter inh, HCT116 bCat-KO, HCT116 PTEN-null)
O=C1/C(=C\c2cccnc2)N2CCC1CC2	none (no result: INS promoter inh, HCT116 bCat-KO, Lmaj promast, HCT116 PTEN-null, Autophagy mod)
CCN1CC=C(c2c[nH]c3ccccc23)CC1	Lmaj promast 99 | Lmaj promast 1uM inactive
CSc1ccc(C(=O)C2CCCN(Cc3cccnc3)C2)cc1 (stereo not given)	Lmaj promast 85 (no result: INS promoter inh, HCT116 bCat-KO, HCT116 PTEN-null)
Clc1ccc(-c2nc3ccc(Cl)cn3c2CN2CCOCC2)cc1	Lmaj promast 53
Cc1ccnc(NS(=O)(=O)c2ccc(N=Cc3c(O)n(C)c(=O)n(C)c3=O)cc2)n1	none (no result: INS promoter inh, HCT116 bCat-KO, HCT116 PTEN-null)
CS(=O)(=O)NCc1nnc2n1-c1ccc(Cl)cc1C(c1ccccc1)=NC2	none
CSc1ccccc1C(=O)C1CCCN(Cc2ccncc2)C1 (stereo not given)	Lmaj promast 71 (no result: INS promoter inh, HCT116 bCat-KO, HCT116 PTEN-null)
CCCCOc1ccc(CN2CCN(CC)CC2)cc1	Lmaj promast 86
CCCCN1C(=O)NC(=O)C2(Cc3c(nc4ccccn4c3=O)N3CCc4ccccc4C32)C1=O (stereo not given)	Lmaj promast 89 (no result: INS promoter inh)
